# According to PubChem BioAssay:
# Unmarked numbers belong to inactive results. For some of these results: Entries with a potency or affinity are not part of this list. Active and inactive are the calls of the source. Unless noted, the rule behind the calls is not given here.
# Key:
# [1] = antimalarial activity against Dd2 strain (AID 2302;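 active = growth inhibition above 50% at the single 2 µM test dose, taken to imply half-maximal potency below 2 µM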;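 note: 0% = DMSO untreated growth and 100% = chloroquine plus artemisinin killed control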); details: P. falciparum Dd2 in RBCs, LDH growth readout, 72 h; at 2 µM; active compounds read high
# [2] = human hepatoma cell viability loss – ATP luminescence, cytotoxicity control for P. falciparum antimalarial project, primary screen (AID 2303;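 active = inhibition above 50%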;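 note: 0% = DMSO wells and 100% = digitonin-killed cells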); details: HepG2 viability, 24-48 h, at 10 µM, active compounds read high
# [3] = molecular target: L-lactate dehydrogenase (Plasmodium falciparum (isolate CDC / Honduras)) (UniProt Q27743); experiment: PfLDH activity inhibition – cell lysate, 3D7 strain, counter-screen for P. falciparum growth inhibition project (AID 2304);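 note: 0% = vehicle and 100% = reference inhibitor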; details: P. falciparum 3D7 crude extract, LDH APAD/NBT absorbance; at 2 µM; active compounds read high
# [4] = inhibition of 3D7 malaria parasite growth – strain 3D7 (AID 2306);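 note: 0% = DMSO wells and 100% = chloroquine plus artemisinin control wells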; details: P. falciparum 3D7 erythrocytic growth, LDH absorbance, 72 h; at 2 µM; active compounds read high
# [5] = molecular target: Calcium-dependent protein kinase 1 (Plasmodium falciparum (isolate 3D7)) (UniProt P62344); experiment: PfCDPK1 kinase inhibitors, biochemical, TCAMS library (AID 1159585; cut-off not given, nearly all actives have IC50 up to about 0.98 µM;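 note: inhibitors leave more ATP so luminescence rises with inhibition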); details: recombinant PfCDPK1, Kinase-Glo ATP depletion luminescence
# [6] = molecular target: Plasmodium falciparum protein kinase 6 (PK6, PF3D7_1337100) (UniProt Q8IDW1); experiment: PfPK6 kinase inhibitors, biochemical, TCAMS library (AID 1159586); details: recombinant PfPK6, Kinase-Glo ATP depletion luminescence
# [7] = molecular target: Protein kinase 7 (PK7), Plasmodium falciparum 3D7 (PF3D7_0213400) (UniProt Q7YTF7); experiment: inhibition of Plasmodium PK7 catalytic activity – biochemical, TCAMS antimalarial set, Kinase-Glo luminescence (AID 1159587); details: recombinant PfPK7, Kinase-Glo ATP depletion luminescence
# [8] = molecular target: Calcium-dependent protein kinase 4 (Plasmodium falciparum (isolate 3D7)) (UniProt Q8IBS5); experiment: PfCDPK4 kinase inhibitors, biochemical, TCAMS library (AID 1159588; cut-off not given, nearly all actives have IC50 up to about 0.91 µM); details: recombinant PfCDPK4, Kinase-Glo ATP depletion luminescence
# Calcium-dependent protein kinase 4 (Plasmodium falciparum (isolate 3D7)), sequence (Q8IBS5 whole entry, looked up): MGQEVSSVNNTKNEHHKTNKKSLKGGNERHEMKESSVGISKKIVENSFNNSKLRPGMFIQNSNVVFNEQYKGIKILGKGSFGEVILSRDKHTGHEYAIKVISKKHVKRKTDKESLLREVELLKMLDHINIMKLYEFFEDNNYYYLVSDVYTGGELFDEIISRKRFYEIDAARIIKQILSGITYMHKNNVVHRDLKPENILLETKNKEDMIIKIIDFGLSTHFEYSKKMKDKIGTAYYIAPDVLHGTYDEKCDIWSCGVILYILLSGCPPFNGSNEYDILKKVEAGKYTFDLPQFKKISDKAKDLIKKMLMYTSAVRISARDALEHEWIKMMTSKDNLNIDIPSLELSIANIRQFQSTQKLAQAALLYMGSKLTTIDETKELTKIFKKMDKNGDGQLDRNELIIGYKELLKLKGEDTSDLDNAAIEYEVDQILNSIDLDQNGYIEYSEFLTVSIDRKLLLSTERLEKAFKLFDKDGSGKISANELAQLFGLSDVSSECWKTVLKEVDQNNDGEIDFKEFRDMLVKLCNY
# Protein kinase 7 (PK7), Plasmodium falciparum 3D7 (PF3D7_0213400), sequence (Q7YTF7 1-343): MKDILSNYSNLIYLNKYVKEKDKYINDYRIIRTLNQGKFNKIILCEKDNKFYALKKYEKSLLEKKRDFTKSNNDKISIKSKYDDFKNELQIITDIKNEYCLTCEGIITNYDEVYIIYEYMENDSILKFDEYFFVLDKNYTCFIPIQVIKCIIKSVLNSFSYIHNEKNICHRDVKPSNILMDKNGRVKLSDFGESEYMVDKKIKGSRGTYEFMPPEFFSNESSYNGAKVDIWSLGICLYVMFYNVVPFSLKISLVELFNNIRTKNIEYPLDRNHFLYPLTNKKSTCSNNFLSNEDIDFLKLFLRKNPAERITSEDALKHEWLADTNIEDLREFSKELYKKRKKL
# Plasmodium falciparum protein kinase 6 (PK6, PF3D7_1337100), sequence (Q8IDW1 1-305): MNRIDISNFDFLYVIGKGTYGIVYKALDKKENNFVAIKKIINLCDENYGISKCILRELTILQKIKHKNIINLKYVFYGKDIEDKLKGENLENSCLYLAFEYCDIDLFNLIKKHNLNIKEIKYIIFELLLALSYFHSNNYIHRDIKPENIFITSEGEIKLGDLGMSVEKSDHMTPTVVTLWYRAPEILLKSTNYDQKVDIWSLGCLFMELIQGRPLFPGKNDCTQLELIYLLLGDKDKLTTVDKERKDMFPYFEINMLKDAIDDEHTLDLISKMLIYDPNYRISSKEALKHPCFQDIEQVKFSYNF
# L-lactate dehydrogenase (Plasmodium falciparum (isolate CDC / Honduras)), sequence (Q27743 whole entry, looked up): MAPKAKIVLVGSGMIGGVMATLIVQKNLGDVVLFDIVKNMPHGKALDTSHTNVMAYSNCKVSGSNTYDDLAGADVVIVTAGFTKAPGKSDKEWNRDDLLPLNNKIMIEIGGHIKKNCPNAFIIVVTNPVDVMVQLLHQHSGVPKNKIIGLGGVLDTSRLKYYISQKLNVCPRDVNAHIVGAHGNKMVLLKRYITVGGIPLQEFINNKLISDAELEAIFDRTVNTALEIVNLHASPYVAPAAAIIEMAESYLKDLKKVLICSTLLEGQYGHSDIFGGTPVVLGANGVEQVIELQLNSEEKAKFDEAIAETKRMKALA
# Calcium-dependent protein kinase 1 (Plasmodium falciparum (isolate 3D7)), sequence (P62344 whole entry, looked up): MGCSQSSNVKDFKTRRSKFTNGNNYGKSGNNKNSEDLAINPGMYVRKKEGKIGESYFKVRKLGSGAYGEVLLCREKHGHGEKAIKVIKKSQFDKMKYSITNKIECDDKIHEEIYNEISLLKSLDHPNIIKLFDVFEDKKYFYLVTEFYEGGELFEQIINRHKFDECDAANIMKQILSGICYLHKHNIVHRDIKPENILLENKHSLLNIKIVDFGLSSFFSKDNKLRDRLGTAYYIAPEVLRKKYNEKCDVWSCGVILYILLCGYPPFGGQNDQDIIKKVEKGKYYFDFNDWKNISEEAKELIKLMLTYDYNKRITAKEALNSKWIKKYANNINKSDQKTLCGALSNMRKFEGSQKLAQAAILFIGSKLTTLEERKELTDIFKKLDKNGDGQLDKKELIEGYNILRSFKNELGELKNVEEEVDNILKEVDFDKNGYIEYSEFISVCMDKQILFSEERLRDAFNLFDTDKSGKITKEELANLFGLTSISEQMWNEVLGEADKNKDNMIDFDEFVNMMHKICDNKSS
SMILES,growth inhibition [1],inhibition [2],inhibition [3] [%],growth inhibition [4],outcome [5],outcome [6],outcome [7],outcome [8]
O=C(/C=C/c1ccc(Cl)cc1)NCCCCCN1CCCN(C(=O)Nc2ccc(F)c(Cl)c2)CC1,6%,29%,1,94% (active),inactive,inactive,inactive,inactive
Cc1nc2nc(N)nc(N)c2c(C)c1Cc1c(Cl)cccc1Cl,5%,7%,-1,94% (active),inactive,inactive,inactive,inactive
COc1cccc(-c2cc(-c3ccc(NC(=O)c4ccccc4)cc3)c3c(N)ncnc3n2)c1,98% (active),-4%,0,99% (active),inactive,inactive,inactive,inactive
O=C(Nc1cccnc1)c1cc(-c2cc(Cl)ccc2O)n[nH]1,85% (active),7%,6,98% (active),inactive,inactive,inactive,inactive
Cc1cc(-c2cccc3c(C(=O)N4CCc5cc6nccc(N7CCCN(C)CC7)c6cc54)cccc23)cc(C)n1,100% (active),17%,6,100% (active),inactive,inactive,inactive,inactive
O=C(/C=C/c1ccc(F)c(Br)c1)NCCCCCN1CCC(c2c[nH]c3ccccc23)CC1,10%,39%,-7,92% (active),inactive,inactive,inactive,inactive
COc1ccccc1N1CCN(CCCCNC(=O)c2ccc(NC(=O)c3cc4ccccc4o3)cc2)CC1,2%,9%,-1,84% (active),inactive,inactive,inactive,inactive
COc1c(C2CCN(CCCCNC(=O)c3ccc(-c4ccc(NC(=O)C(F)(F)F)cc4)cc3)CC2)ccc2c1CCCC2,33%,95% (active),8,86% (active),inactive,inactive,inactive,inactive
N#Cc1cccc(NC(=O)C2=C(CCc3ccc4c(c3)OCO4)NC(=O)NC2c2cccc(C#N)c2)c1 (configuration not stated),47%,3%,-1,96% (active),inactive,inactive,inactive,inactive
Fc1cc(Cl)ccc1Nc1ccnc2cc(-c3scnc3CNCCN3CCOCC3)ccc12,84% (active),-7%,-2,99% (active),inactive,inactive,inactive,inactive
CCCNC[C@@H](O)[C@H](Cc1ccccc1)NC(=O)c1cc2c3c(c1)c(CC)cn3CCS(=O)(=O)N2C,98% (active),-4%,2,97% (active),inactive,inactive,inactive,inactive
NC1CCCN(Cc2cccc(-c3cccc(-c4nc5ccccc5[nH]4)c3)c2)C1 (configuration not stated),61% (active),24%,-5,101% (active),inactive,inactive,inactive,inactive
Ic1cc(CNC2CCCCC2)ccc1OCc1cccc(COc2ccc(CNC3CCCCC3)cc2I)c1,34%,-1%,-4,93% (active),inactive,inactive,inactive,inactive
COc1ccc(Nc2nc(NC3CCN(Cc4ccccc4)CC3)cc(-c3ccncc3)n2)cc1,40%,26%,0,88% (active),inactive,inactive,inactive,inactive
CCCCCn1c(Sc2ccc(C#N)c([N+](=O)[O-])c2)nnc1-c1ccc(Cl)cc1,29%,18%,3,88% (active),inactive,inactive,inactive,inactive
COc1ccccc1C(=O)Nc1cccc(N2CCC(NCc3ccc(-n4cccn4)cc3)CC2)c1,30%,9%,-1,86% (active),inactive,inactive,inactive,inactive
CCC(CC)C(CC(=O)NC(C)(C)CCc1ccccc1OC)Nc1ccc(C#N)c2ccccc12 (configuration not stated),91% (active),9%,-1,93% (active),inactive,inactive,inactive,inactive
COCC(=O)N(Cc1ccccc1-c1cccc(CNCc2ccc3c(c2)OCO3)c1)C1CCN(Cc2ccccc2)CC1,72% (active),33%,-1,94% (active),inactive,inactive,inactive,inactive

SMILES,growth inhibition [1],inhibition [2],inhibition [3] [%],growth inhibition [4],outcome [5],outcome [6],outcome [7],outcome [8]
COc1ccc2nccc(N(C)CC3(O)CCN(CCc4ccc5c(c4)NC(=O)CS5)CC3)c2n1,67% (active),10%,1,91% (active),inactive,inactive,inactive,inactive
CC(C)CCCC(C)(C)NC[C@@H](O)[C@H](Cc1ccccc1)NC(=O)c1cccc(OCC2CC2)c1,91% (active),99% (active),3,96% (active),inactive,inactive,inactive,inactive
Cc1cccc2[nH]c(-c3ccc(-c4cccc(CN5CCN(c6ccncc6)CC5)c4)s3)nc12,99% (active),48%,6,101% (active),inactive,inactive,inactive,inactive
CCOc1c(C)cc(C(F)(F)F)cc1CNCCCNc1cc(=O)c2ccccc2[nH]1,1%,-1%,-7,97% (active),inactive,inactive,inactive,inactive
COc1ccc(CN(C)C(=O)CCNS(=O)(=O)c2ccc3c(c2)OCCCO3)cc1F,94% (active),9%,0,96% (active),inactive,inactive,inactive,inactive
CN1CCN(C(C(=O)NCc2cc(Cl)cc(Cl)c2)c2ccc(NC(=O)Nc3ccccc3)cc2)CC1 (configuration not stated),43%,23%,-5,98% (active),inactive,inactive,inactive,inactive
CN1CCC(c2ccc(NC(=O)c3ccc(-c4cccc(C(F)(F)F)c4)o3)cc2)CC1,23%,23%,-3,86% (active),inactive,inactive,inactive,inactive
CCCCCn1c(Sc2ccc(C#N)c([N+](=O)[O-])c2)nnc1-c1cc(OC)cc(OC)c1,24%,17%,1,93% (active),inactive,inactive,inactive,inactive
Cc1cc(N2CCCC2)nc(Nc2ccc(NC(=O)c3ccccc3F)cc2)n1,44%,36%,-3,98% (active),inactive,inactive,inactive,inactive
C(=NNc1nc2ccccc2[nH]1)c1ccccc1OCc1ccccc1,90% (active),15%,6,100% (active),inactive,inactive,inactive,inactive
Cc1cc2ccccc2n1CC(=O)N1CC(C(=O)N2CCCCC2)Oc2ccccc21 (configuration not stated),77% (active),-1%,2,99% (active),inactive,inactive,inactive,inactive
COc1ccc(-c2nonc2NC(=O)c2ccc(OC(C)C)cc2)cc1OC,99% (active),11%,-3,100% (active),inactive,inactive,inactive,inactive
CC(=O)Nc1cccc(CNCc2ccc(-c3cnc(N4CCCC(C)(C)C4)nc3)cc2)c1,75% (active),10%,0,93% (active),inactive,inactive,inactive,inactive
CN(C)C(=O)c1cccc(COc2ccc(N3C(N)=NC(N)=NC3(C)C)cc2Cl)c1,–,–,1,–,inactive,inactive,inactive,inactive
O=C(N[C@H]1CCCC[C@H]1C(=O)O)c1ccccc1,3%,7%,-5,95% (active),inactive,inactive,inactive,inactive
COc1ccc2nccc([C@@H](O)CN3CCC(NC/C=C/c4cccnc4)CC3)c2c1,19%,-7%,-2,100% (active),inactive,inactive,inactive,inactive
Cc1cc(Nc2ccc3ccccc3c2)n2ncnc2n1,95% (active),11%,-2,96% (active),inactive,inactive,inactive,inactive
